Measured values from PubChem BioAssay (NCI).
Compounds without any hit were thinned out: in the full panel of roughly 83,000, 20% have a hit.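 For each line, cells grew in 96-well plates with the test compound present at a single concentration for 48 hours.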 Unmarked numbers belong to inactive results. Active and inactive are the calls of the source. The calls were made as follows: active = growth percent below 10; inactive = the rest.

These compounds were tested on OVCAR-5 ovarian (assay: NCI-60 one-dose screen, 48 h (100 = growth as untreated, 0 = no growth, -100 = all killed)). Conditions: 10 µM.

Structure (SMILES) | growth
N#Cc1ccc(-c2nn(-c3ccc(C(=O)O)cc3)cc2CNc2ccc(Oc3ccccc3)cc2)cc1 | 81.1%
COc1cc2c(cc1OC)CN(CCCCOc1cc(O)c3c(=O)cc(-c4ccccc4)oc3c1)CC2 | 114%
Cc1cc(=O)oc2cc(OCCCCOc3ccc(/C=C/C(=O)Nc4ccc(F)c(Cl)c4)cc3)ccc12 | 101%
COc1ccc(CN2[C@@H](C(=O)NCc3ccc(C(=O)NO)cc3)Cc3c([nH]c4ccccc34)[C@@H]2C2CC2)cc1 | 11.5%
COC(=O)c1c(C(=O)OC)c2n(c1C)[C@@H]([C@@H](C)[C@H]1CC[C@H]3[C@@H]4CCC5=CC(=O)CC[C@]5(C)[C@H]4CC[C@]13C)SC2 | 54.2%
O=C1CCC(N2Cc3cc(CC(=O)Nc4ccc(N5CCCCC5)cc4)ccc3C2=O)C(=O)N1 (stereo not given) | 70.5%
Cn1cc(-c2cc(N)n3nc(-c4c[nH]c5ccc(Br)cc45)cc3n2)c2cc(Br)cnc21 | -61.9% (active)
COc1ccc(C(=O)CSc2nnc(-c3c[nH]c4ccccc34)n2-c2ccccc2)cc1 | 77.4%
CC(C)C1=C[C@@]23CC[C@@H]4[C@](C)(CCC[C@]4(C)C(=O)NCc4ccccc4)[C@H]2C[C@@H]1[C@H]1C(=O)CCC(=O)[C@H]13 | 83.8%
Nc1nc(Nc2ccccc2)nn1Cc1c(Cl)cccc1Cl | 46.6%
Cc1ccc2nc(COc3ccc(C(=O)NNC(=S)NCCc4ccccc4)cc3)[nH]c2c1 | 88.9%
COc1cc2c3c(n(CCCn4ccnc4)c(=O)c2cc1OC)-c1nc2c(cc1C3=O)OCO2 | 57.2%
Cc1ccc(/C(N)=N/c2sc(-c3ccccc3)nc2-c2ccccc2)cc1 | 84.1%
Cc1cccc(NC(=O)CSc2nc3ccc(F)cc3c(=O)n2-c2ccc(Cl)cc2)c1C | 90.3%
CCCn1c(=O)c2[nH]c(-c3ccc(OCc4nc5ccc(C)cc5[nH]4)cc3)nc2n(CCC)c1=O | 40.6%
O=S(=O)(Nc1ncccn1)c1ccc(-n2c(-c3ccccc3)nc(-c3ccccc3)c2-c2ccccc2)cc1 | 104%
Cc1ccc(C(=O)NNC(=O)CSc2nc3ccccc3c(=O)[nH]2)cc1 | 104%
COc1cc(OC(F)(F)F)ccc1C(=O)Nc1sc2c(c1C#N)CCC(=O)C2 | 138%
COc1ccc(C(=O)Nc2sc3c(c2C#N)CCC(=O)C3)cc1C(F)(F)F | 35.3%
COc1ccc(-c2c(N)c(=O)n(C)c3ccccc23)cc1 | 76.7%

Structure (SMILES) | growth
COc1ccc2c(c1)N=C(C(=O)O)/C2=C/c1sc(Nc2ccc(O)cc2)nc1O | 109%
CN(C)c1ccc(/C=C/c2nc3ccccc3c(=O)n2CC(=O)Nc2ccc(Cl)cc2)cc1 | 75.4%
COc1ccccc1C(=O)NNC(=O)CSc1nc2c(c(=O)[nH]1)CCCC2 | 108%
CN(C)c1nc(NCCNS(=O)(=O)c2ccc(C(=O)/C=C/c3ccccc3)cc2)nc(Nc2ccc(F)cc2)n1 | 38.2%
CN(CCO)c1oc(-c2ccccc2)nc1[P+](c1ccccc1)(c1ccccc1)c1ccccc1 | 16.2%
CCOC(=O)C1=C(N)N(c2ccccc2)C2=C(C(=O)CC(C)(C)C2)C1c1ccccc1OC (stereo not given) | 103%
CCOC(=O)C1=C(N)N(c2ccccc2)C2=C(C(=O)CC(C)(C)C2)C1c1ccc(Cl)cc1 (stereo not given) | 57.6%
Brc1ccc(N/N=C/c2c[nH]c3ccccc23)nc1 | 45.4%
C=CCn1c(SCC(=O)Nc2ccc(C(=O)/C=C/c3ccccc3)cc2)nnc1-c1c[nH]c2ccccc12 | 102%
C/C(=C\CSc1ccccc1C(=O)O)CCCC(C)CCCC(C)CCCC(C)C (stereo not given) | 115%
COc1cc2c(cc1OC)/C(=C\c1sc(Nc3ccc(O)cc3)nc1O)C(C(=O)O)=N2 | 34.6%
COc1ccc(Nc2nc(N)n(Cc3cccc(Br)c3)n2)cc1 | 21.7%
CC[C@]12C=CCN3CC[C@@]4(c5cc(C#CCNc6ccc(C)c(Nc7nccc(-c8cccnc8)n7)c6)c(OC)cc5N(C)[C@H]4[C@@](O)(C(=O)OC)[C@@H]1OC(C)=O)C32 (stereo not given in full) | 81.9%
O=S(=O)(Nc1ncccn1)c1ccc(-n2c(-c3ccc(Br)cc3)nc(-c3ccccc3)c2-c2ccccc2)cc1 | 70.5%
Cc1ccc2nc(COc3ccc(C(=O)NNC(=S)NC(=O)c4ccccc4)cc3)[nH]c2c1 | 80.2%
N#Cc1c(NC(=O)c2ccc(C(F)(F)F)c(Cl)c2)sc2c1CCC(=O)C2 | -8.2% (active)
CN1CCN(c2ccc(C(=O)/C=C/c3cc(C(F)(F)F)ccc3Cl)cc2)CC1 | -91% (active)
CN1CCN(Cc2ccc(C(=O)Nc3cccc(Nc4ccc5c(O)cccc5n4)c3)cc2C(F)(F)F)CC1 | -48.7% (active)
CC(C)(C)c1ccc(NCc2cn(-c3ccc(C(=O)O)cc3)nc2-c2ccc(C#N)cc2)cc1 | 32.6%
CCOc1ccc(/C=N/NC(=O)Cn2nc(Cc3ccc([N+](=O)[O-])cc3)c3onc(C)c3c2=O)cc1 | 43.8%
